Data published in the supplement of paper PMC6555819.

Columns and labels:
Assay in all cases: PBM binding z-score (relative to random genomic background probes); higher = stronger binding; sequences stand for … in GC…GCGATTGACAGCGTAGAATGAAGG
[1] = tested on: RARb homodimer (NR concentration 270 nM)
Procedure, shortened: (§1)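 For binding z-scores, the reference was random background probes on custom Agilent 4×180K protein-binding microarrays. These arrays were incubated 1 h with ligand-free nuclear receptor dimers in PBS pH 7.4, 2% milk, 0.02% Triton X-100, 1 mM DTT, 0.2 mg/mL BSA and 0.4 mg/ml salmon testes DNA. Fluorescence was scanned after antibody detection of each partner (one per run) and regression-normalized.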

[2] = tested on: RARg:RXRa (NR concentration 270 nM, RXRa partner concentration 90 nM)
Procedure, shortened: as §1

[3] = tested on: RARg homodimer (NR concentration 270 nM)
Procedure, shortened: as §1

[4] = tested on: RXRa DBDmut IVT, anti-RXR (DBD mutation: RXRa K156A/R161A, NR concentration 90 nM)
Procedure, shortened: as §1

[5] = tested on: RXRa homodimer (NR concentration 180 nM)
Procedure, shortened: as §1

[6] = tested on: THRa:RXRa (NR concentration 90 nM, RXRa partner concentration 90 nM)
Procedure, shortened: as §1

[7] = tested on: THRa homodimer (NR concentration 90 nM)
Procedure, shortened: as §1

[8] = tested on: VDR:RXRa (NR concentration 270 nM, RXRa partner concentration 90 nM)
Procedure, shortened: as §1

[9] = tested on: VDR homodimer (NR concentration 270 nM)
Procedure, shortened: as §1

GCGACTGGGGCAAAGCAGGTTACCTTAAGGTTGG
PBM binding z-score [1]: 0.957 | PBM binding z-score [2]: 0.509 | PBM binding z-score [3]: 0.229 | PBM binding z-score [4]: -0.0758 | PBM binding z-score [5]: 0.238 | PBM binding z-score [6]: 3.21 | PBM binding z-score [7]: 1.82 | PBM binding z-score [8]: 0.0193 | PBM binding z-score [9]: -0.116

CCTGCTAGGTCATGGTCAGCAAATCTACAGTATG
PBM binding z-score [1]: 2.81 | PBM binding z-score [2]: 4.02 | PBM binding z-score [3]: 4.6 | PBM binding z-score [4]: 1.74 | PBM binding z-score [5]: 2.84 | PBM binding z-score [6]: 3.09 | PBM binding z-score [7]: 1.37 | PBM binding z-score [8]: 1.48 | PBM binding z-score [9]: 0.339

TCTAGCAGGCCAGAGGGACACTCAAGAGGTACGG
PBM binding z-score [1]: 0.146 | PBM binding z-score [2]: -0.0485 | PBM binding z-score [3]: 0.179 | PBM binding z-score [4]: -0.19 | PBM binding z-score [5]: 0.112 | PBM binding z-score [6]: -0.54 | PBM binding z-score [7]: -0.905 | PBM binding z-score [8]: -0.463 | PBM binding z-score [9]: -0.834

ACTTACGGGTCAACGAGGTTGTAGCACGCGTATA
PBM binding z-score [1]: 3.03 | PBM binding z-score [2]: 5.34 | PBM binding z-score [3]: 4.57 | PBM binding z-score [4]: 2.44 | PBM binding z-score [5]: 5.59 | PBM binding z-score [6]: 3.38 | PBM binding z-score [7]: 0.417 | PBM binding z-score [8]: 7.54 | PBM binding z-score [9]: 2.86

TGTATTAGTTGATTAGGGCAACCGAAACAGCGGA
PBM binding z-score [1]: 0.715 | PBM binding z-score [2]: 0.692 | PBM binding z-score [3]: 0.807 | PBM binding z-score [4]: -0.317 | PBM binding z-score [5]: -0.0234 | PBM binding z-score [6]: 0.551 | PBM binding z-score [7]: 0.64 | PBM binding z-score [8]: 0.00753 | PBM binding z-score [9]: 0.784

CGACCTAGGTCAAGGACAGTGAATCTCCGCACGC
PBM binding z-score [1]: 3.02 | PBM binding z-score [2]: 4.65 | PBM binding z-score [3]: 4.69 | PBM binding z-score [4]: 1.82 | PBM binding z-score [5]: 3.41 | PBM binding z-score [6]: 3.39 | PBM binding z-score [7]: 2.25 | PBM binding z-score [8]: 1.96 | PBM binding z-score [9]: 0.294

GGAACGAGGGCAAAGTCGATAGCATCTGTCGACG
PBM binding z-score [1]: 0.649 | PBM binding z-score [2]: 0.932 | PBM binding z-score [3]: 0.988 | PBM binding z-score [4]: 2.53 | PBM binding z-score [5]: 0.723 | PBM binding z-score [6]: 0.62 | PBM binding z-score [7]: -0.445 | PBM binding z-score [8]: 0.524 | PBM binding z-score [9]: 1.19

CGTCCAAGGTCAAGGTCAGCGAAAGAGACTCGAA
PBM binding z-score [1]: 5.23 | PBM binding z-score [2]: 6.94 | PBM binding z-score [3]: 7.94 | PBM binding z-score [4]: 3.44 | PBM binding z-score [5]: 6.74 | PBM binding z-score [6]: 4.14 | PBM binding z-score [7]: 3.58 | PBM binding z-score [8]: 4.97 | PBM binding z-score [9]: 3.19

TCTTGTAGAACAGCAGGTTAAGAAAGCTGGCCAA
PBM binding z-score [1]: -0.365 | PBM binding z-score [2]: -0.24 | PBM binding z-score [3]: -0.558 | PBM binding z-score [4]: 0.506 | PBM binding z-score [5]: 0.0431 | PBM binding z-score [6]: -0.111 | PBM binding z-score [7]: -1.15 | PBM binding z-score [8]: 0.0158 | PBM binding z-score [9]: -0.882

TAGCCTAGGTCGGATCGGGCCAGTATACGCTATA
PBM binding z-score [1]: 0.206 | PBM binding z-score [2]: 0.17 | PBM binding z-score [3]: 0.282 | PBM binding z-score [4]: -1.2 | PBM binding z-score [5]: -0.0599 | PBM binding z-score [6]: 2.67 | PBM binding z-score [7]: -0.787 | PBM binding z-score [8]: -0.475 | PBM binding z-score [9]: -0.985

AGAATGAGGTTACCAAAGATCAGGGACACGCTTG
PBM binding z-score [1]: 1.72 | PBM binding z-score [2]: 2.29 | PBM binding z-score [3]: 1.89 | PBM binding z-score [4]: 1.2 | PBM binding z-score [5]: 2.64 | PBM binding z-score [6]: 3.33 | PBM binding z-score [7]: 2.17 | PBM binding z-score [8]: 1.54 | PBM binding z-score [9]: 0.768

TCTAGTTGGTCACGAAGGTCACACACGACGGGTA
PBM binding z-score [1]: 4.07 | PBM binding z-score [2]: 4.7 | PBM binding z-score [3]: 5.06 | PBM binding z-score [4]: 1.09 | PBM binding z-score [5]: 4.24 | PBM binding z-score [6]: 3.02 | PBM binding z-score [7]: 1.5 | PBM binding z-score [8]: 4.98 | PBM binding z-score [9]: 2.09

TCTGCTAGGTCAACGATGGTCAGCCAATCTGCTA
PBM binding z-score [1]: 3.23 | PBM binding z-score [2]: 4.3 | PBM binding z-score [3]: 5.2 | PBM binding z-score [4]: 1.06 | PBM binding z-score [5]: 2.55 | PBM binding z-score [6]: 3.16 | PBM binding z-score [7]: 0.561 | PBM binding z-score [8]: 1.66 | PBM binding z-score [9]: -0.316
